The values that follow come from PubChem BioAssay (EPA / NIEHS).

Calls of active or inactive are those of the source. The calls were made as follows: active = hit-call score of the fitted dose curve at least 0.9, where 1 is the maximum; inactive = score below 0.9.

Holding throughout (conditions): mRNA level, 48 h; actives raise or lower the signal
Read-out in assay [1]: Bcl-2 (BID) gene, BID (gene 637)
Put plainly: LTEA_HepaRG_BID: Life Technologies and Expression Analysis (LTEA) Assay for Bcl-2 (BID) gene using HepaRG (AID 2283476). An outline of the steps: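 Gene expression by qRT-PCR in HepaRG cells after 48 h exposure, duplicate wells, eight half-log concentrations topping at 100 uM in 0.5% DMSO. Normalized to ACTB, GAPDH, POLR2A; bidirectional fitting relative to DMSO.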

Read-out in another assay: Caspase-3 (Homo sapiens) (UniProt P42574)
Put plainly: LTEA_HepaRG_CASP3: Life Technologies and Expression Analysis (LTEA) Assay for cysteine-aspartic acid protease (CASP3) using HepaRG (AID 2283477). Summed up: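 In HepaRG liver cells dosed for 48 h at up to 100 uM (eight-point, duplicate), CASP3 expression changes are scored by qRT-PCR. Activity is fitted in both directions with 0.5% DMSO as baseline.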

Read-out in assay [2]: Cytochrome P450 (CYP24A1), CYP24A1 (gene 1591)
The assay is described as follows: LTEA_HepaRG_CYP24A1: Life Technologies and Expression Analysis (LTEA) Assay for Cytochrome P450 (CYP24A1) using HepaRG (AID 2283478). An outline of the steps:
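Human liver HepaRG cultures receive each chemical for 48 h across an eight-point half-log series topping at 100 uM in 0.5% DMSO. Induction or suppression of CYP24A1 mRNA is scored relative to vehicle after housekeeping-gene normalization.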

Read-out in assay [3]: Cytochrome P450 (CYP1A2), CYP1A2 (gene 1544)
The assay is described as follows: LTEA_HepaRG_CYP1A2: Life Technologies and Expression Analysis (LTEA) Assay for Cytochrome P450 (CYP1A2) using HepaRG (AID 2283479). An outline of the steps:
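Assesses CYP1A2 mRNA in human HepaRG liver cells after 48 h chemical exposure at up to 100 uM. Values come from qRT-PCR with bidirectional curve fitting relative to DMSO.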

Read-out in assay [4]: cysteine-aspartic acid protease (CASP8), CASP8 (gene 841)
Put plainly: LTEA_HepaRG_CASP8: Life Technologies and Expression Analysis (LTEA) Assay for cysteine-aspartic acid protease (CASP8) using HepaRG (AID 2283480). An outline of the steps: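 Differentiated HepaRG cells in serum-free induction medium, 48 h exposure, eight-point half-log series from 100 uM in 0.5% DMSO, duplicates. CASP8 mRNA by qRT-PCR, normalized to ACTB, GAPDH, POLR2A; bidirectional fit versus DMSO.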

Read-out in assay [5]: Cytochrome P450 (CYP2B6), CYP2B6 (gene 1555)
The assay is described as follows: LTEA_HepaRG_CYP2B6: Life Technologies and Expression Analysis (LTEA) Assay for Cytochrome P450 (CYP2B6) using HepaRG (AID 2283481). An outline of the steps:
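Using 48 h treatment of HepaRG cells in serum-free induction medium, concentrations spanned half-log steps from 100 uM in 0.5% DMSO vehicle. CYP2B6 mRNA induction or loss is scored by qRT-PCR against DMSO.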

Read-out in assay [6]: Cytochrome P450 2C19 (Homo sapiens) (UniProt P33261)
Put plainly: LTEA_HepaRG_CYP2C19: Life Technologies and Expression Analysis (LTEA) Assay for CYP2C19 using HepaRG (AID 2283482). Summed up: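 Human HepaRG liver cells received test chemicals for 48 h (highest 100 uM, half-log dilutions in 0.5% DMSO). CYP2C19 mRNA induction or loss is read by multiplexed qRT-PCR and fitted in both directions versus vehicle.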

Read-out in another assay: CYP2C8 (gene 1558)
Put plainly: LTEA_HepaRG_CYP2C8: Life Technologies and Expression Analysis (LTEA) Assay for CYP2C8 using HepaRG (AID 2283483). An outline of the steps: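 Differentiated HepaRG cells in serum-free induction medium exposed 48 h in duplicate to 8 half-log concentrations from 100 uM in 0.5% DMSO. CYP2C8 mRNA by qRT-PCR normalized to ACTB, GAPDH, POLR2A; bidirectional fit versus DMSO.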

Read-out in another assay: CYP2E1 (gene 1571)
The assay is described as follows: LTEA_HepaRG_CYP2E1: Life Technologies and Expression Analysis (LTEA) Assay for CYP2E1 using HepaRG (AID 2283485). An outline of the steps:
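HepaRG cells, plated 48 h, then exposed 48 h in serum-free induction medium to eight half-log concentrations from 100 uM in 0.5% DMSO, duplicate. CYP2E1 mRNA by qRT-PCR, normalized to ACTB/GAPDH/POLR2A; bidirectional fit versus DMSO.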

Read-out in the next assay: CYP4A11 (gene 1579)
Put plainly: LTEA_HepaRG_CYP4A11: Life Technologies and Expression Analysis (LTEA) Assay for CYP4A11 using HepaRG (AID 2283486). Summed up: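 Readout is CYP4A11 mRNA induction or suppression (qRT-PCR, ACTB/GAPDH/POLR2A normalization) in human HepaRG cells after 48 h chemical treatment, concentrations to 100 uM in 0.5% DMSO, fitted bidirectionally against vehicle.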

Read-out in assay [7]: Cytochrome P450 3A4 (Homo sapiens) (UniProt P08684)
The assay is described as follows: LTEA_HepaRG_CYP3A4: Life Technologies and Expression Analysis (LTEA) Assay for CYP3A4 using HepaRG (AID 2283487). Summed up:
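Differentiated HepaRG cells in serum-free induction medium exposed in duplicate for 48 h to 8 half-log concentrations up to 100 uM in 0.5% DMSO. CYP3A4 mRNA measured by qRT-PCR normalized to ACTB, GAPDH and POLR2A; bidirectional fit versus DMSO.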

Read-out in assay [8]: DNA damage-inducible transcript 3 (DDIT3), DDIT3 (gene 1649)
Put plainly: LTEA_HepaRG_DDIT3: Life Technologies and Expression Analysis (LTEA) Assay for DNA damage-inducible transcript 3 (DDIT3) using HepaRG (AID 2283488). Summed up: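 HepaRG cells, 48 h after plating, exposed 48 h in serum-free induction medium to 8 half-log concentrations up to 100 uM in 0.5% DMSO, in duplicate. DDIT3 mRNA measured by TaqMan qRT-PCR, normalized to ACTB, GAPDH and POLR2A. Fitted bidirectionally against DMSO.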

Read-out in assay [9]: Pro-epidermal growth factor (Homo sapiens) (UniProt P01133)
Put plainly: LTEA_HepaRG_EGF: Life Technologies and Expression Analysis (LTEA) Assay for Epidermal growth factor (EGF) using HepaRG (AID 2283489). An outline of the steps:
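EGF expression changes in human HepaRG cells are scored by bidirectional fitting relative to 0.5% DMSO controls. Chemicals are tested at eight half-log concentrations up to 100 uM for 48 h in serum-free induction medium.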

Read-out in assay [10]: Early growth response protein 1 (EGR1) transcription factor, EGR1 (gene 1958)
The assay is described as follows: LTEA_HepaRG_EGR1: Life Technologies and Expression Analysis (LTEA) Assay for Early growth response protein 1 (EGR1) transcription factor using HepaRG (AID 2283490). An outline of the steps: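 Differentiated HepaRG cells in serum-free induction medium exposed 48 hours, duplicate, to 8 half-log concentrations up to 100 uM in 0.5% DMSO. EGR1 mRNA measured by TaqMan qRT-PCR, normalized to ACTB, GAPDH, POLR2A; bidirectional fit versus DMSO.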

Read-out in assay [11]: Ezrin (EZR), EZR (gene 7430)
The assay is described as follows: LTEA_HepaRG_EZR: Life Technologies and Expression Analysis (LTEA) Assay for Ezrin (EZR) using HepaRG (AID 2283491). Summed up:
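Differentiated human HepaRG cells, 48 h after plating, were exposed in serum-free induction medium for 48 hours to eight half-log concentrations up to 100 uM in 0.5% DMSO. EZR mRNA was measured by TaqMan qRT-PCR, normalized to ACTB, GAPDH and POLR2A, and fitted bidirectionally against DMSO.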

Read-out in assay [12]: Cytochrome P450 3A7 (Homo sapiens) (UniProt P24462)
The assay is described as follows: LTEA_HepaRG_CYP3A7: Life Technologies and Expression Analysis (LTEA) Assay for CYP3A7 using HepaRG (AID 2283492). An outline of the steps:
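Cells were thawed, plated, cultured 48 h, then treated for a further 48 h with chemicals (eight-point half-log series from 100 uM, 0.5% DMSO). RNA was isolated and CYP3A7 expression quantified by qRT-PCR normalised to ACTB, GAPDH and POLR2A.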

Read-out in another assay: CYP3A5 (gene 1577)
The assay is described as follows: LTEA_HepaRG_CYP3A5: Life Technologies and Expression Analysis (LTEA) Assay for CYP3A5 using HepaRG (AID 2283493). Summed up:
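HepaRG cells, plated 48 h then in serum-free induction medium, dosed in duplicate for 48 h with eight half-log concentrations up to 100 uM in 0.5% DMSO. Gene mRNA by Fluidigm TaqMan qRT-PCR, normalized to ACTB, GAPDH, POLR2A.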

Read-out in assay [13]: Fatty Acid-Binding Protein 1 (FABP1), FABP1 (gene 2168)
The assay is described as follows: LTEA_HepaRG_FABP1: Life Technologies and Expression Analysis (LTEA) Assay for Fatty Acid-Binding Protein 1 (FABP1) using HepaRG (AID 2283494). Summed up:
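Differentiated human HepaRG cells exposed 48 h in serum-free induction medium to eight half-log concentrations up to 100 uM (0.5% DMSO), duplicate. FABP1 mRNA by qRT-PCR, normalised to ACTB, GAPDH, POLR2A; bidirectional fitting against DMSO.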

Read-out in assay [14]: Cytochrome P450 4A22 (Homo sapiens) (UniProt Q5TCH4)
The assay is described as follows: LTEA_HepaRG_CYP4A22: Life Technologies and Expression Analysis (LTEA) Assay for Cytochrome P450 4A22 (CYP4A22) using HepaRG (AID 2283495). An outline of the steps: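 Cryopreserved HepaRG cells, plated and cultured 48 h, then switched to serum-free induction medium and treated 48 h (duplicates, up to 100 uM, half-log steps, 0.5% DMSO). Expression change of CYP4A22 was fitted bidirectionally against vehicle.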

Read-out in the next assay: CYP2C9 (gene 1559)
Put plainly: LTEA_HepaRG_CYP2C9: Life Technologies and Expression Analysis (LTEA) Assay for CYP2C9 using HepaRG (AID 2283484). Summed up:
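Differentiated human HepaRG cells in serum-free induction medium were exposed 48 h to chemicals in 8-point half-log series from 100 uM (0.5% DMSO), in duplicate. CYP2C9 mRNA was measured by qRT-PCR, normalized to ACTB/GAPDH/POLR2A, with bidirectional fitting versus DMSO.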

Caspase-3 (Homo sapiens), sequence (P42574 whole entry, looked up): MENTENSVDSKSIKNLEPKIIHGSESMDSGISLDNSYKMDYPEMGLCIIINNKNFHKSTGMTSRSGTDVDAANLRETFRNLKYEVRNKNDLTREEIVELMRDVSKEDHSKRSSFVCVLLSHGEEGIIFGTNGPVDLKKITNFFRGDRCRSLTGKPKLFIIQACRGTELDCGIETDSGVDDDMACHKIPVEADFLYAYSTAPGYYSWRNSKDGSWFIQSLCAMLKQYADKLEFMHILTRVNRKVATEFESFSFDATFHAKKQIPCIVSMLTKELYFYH
Cytochrome P450 3A7 (Homo sapiens), sequence (P24462 whole entry, looked up): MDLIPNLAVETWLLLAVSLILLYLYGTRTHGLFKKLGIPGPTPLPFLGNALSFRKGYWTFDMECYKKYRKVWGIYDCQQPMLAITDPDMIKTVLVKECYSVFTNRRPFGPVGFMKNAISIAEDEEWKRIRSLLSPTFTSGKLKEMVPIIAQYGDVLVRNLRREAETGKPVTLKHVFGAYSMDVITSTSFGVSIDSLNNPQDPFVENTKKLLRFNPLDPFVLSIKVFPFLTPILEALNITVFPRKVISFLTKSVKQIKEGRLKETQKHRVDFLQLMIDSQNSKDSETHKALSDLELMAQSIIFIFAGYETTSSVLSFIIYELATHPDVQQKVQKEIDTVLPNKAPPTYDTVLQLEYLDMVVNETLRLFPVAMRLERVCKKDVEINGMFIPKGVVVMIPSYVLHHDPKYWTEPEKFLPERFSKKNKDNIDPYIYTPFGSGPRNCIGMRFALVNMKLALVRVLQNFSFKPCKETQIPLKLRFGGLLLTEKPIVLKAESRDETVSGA
Cytochrome P450 2C19 (Homo sapiens), sequence (P33261 whole entry, looked up): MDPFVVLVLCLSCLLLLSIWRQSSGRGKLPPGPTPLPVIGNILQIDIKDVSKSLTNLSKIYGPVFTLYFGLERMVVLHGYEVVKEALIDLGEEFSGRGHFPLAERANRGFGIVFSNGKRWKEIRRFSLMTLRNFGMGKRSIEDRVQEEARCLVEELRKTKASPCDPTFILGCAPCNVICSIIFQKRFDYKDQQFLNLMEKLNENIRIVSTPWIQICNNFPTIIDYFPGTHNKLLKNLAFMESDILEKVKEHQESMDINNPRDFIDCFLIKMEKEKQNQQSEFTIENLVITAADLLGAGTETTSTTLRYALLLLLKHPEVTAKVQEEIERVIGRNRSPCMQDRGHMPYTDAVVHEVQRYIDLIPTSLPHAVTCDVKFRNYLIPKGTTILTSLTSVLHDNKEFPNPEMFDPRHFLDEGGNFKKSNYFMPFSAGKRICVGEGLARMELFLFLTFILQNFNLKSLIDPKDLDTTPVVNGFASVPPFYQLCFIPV
Cytochrome P450 3A4 (Homo sapiens), sequence (P08684 whole entry, looked up): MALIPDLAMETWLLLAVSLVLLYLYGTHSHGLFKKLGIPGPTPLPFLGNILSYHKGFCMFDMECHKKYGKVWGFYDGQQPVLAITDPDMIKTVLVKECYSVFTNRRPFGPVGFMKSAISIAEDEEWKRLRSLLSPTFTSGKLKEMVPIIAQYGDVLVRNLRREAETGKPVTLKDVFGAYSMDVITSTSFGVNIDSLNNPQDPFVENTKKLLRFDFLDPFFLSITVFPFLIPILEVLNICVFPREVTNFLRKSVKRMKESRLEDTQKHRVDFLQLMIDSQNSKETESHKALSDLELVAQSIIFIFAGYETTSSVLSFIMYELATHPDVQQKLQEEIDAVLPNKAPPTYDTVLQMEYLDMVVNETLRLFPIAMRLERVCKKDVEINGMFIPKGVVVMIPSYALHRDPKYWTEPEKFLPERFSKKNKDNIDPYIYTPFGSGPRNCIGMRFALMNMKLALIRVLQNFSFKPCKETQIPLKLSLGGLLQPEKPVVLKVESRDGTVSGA

For the compound `C#CC(C)(C)NC(=O)c1cc(Cl)cc(Cl)c1`, the outcome (in assay [1]; with Caspase-3 (Homo sapiens); in assay [2]; in assay [4]; in the assay with CYP2C8 (gene 1558); with CYP4A11 (gene 1579)) was inactive. The call (in assay [8]; in assay [9]; in assay [10]; in assay [11]; with CYP3A5 (gene 1577); in assay [13]) was inactive. The AC50 in assay [3] was 50 µM (active); in assay [5], 8.65 µM (active); in [6], 20.2 µM (active); with CYP2E1 (gene 1571), 26.1 µM (active); in assay [7], 5.13 µM (active); in assay [12], 4.98 µM (active). Besides, the AC50 in [14] is 40.9 µM (active).
`CCOP(=O)(SC(C)CC)N1CCSC1=O` (stereo not drawn): the outcome (in assay [1]; with Caspase-3 (Homo sapiens); in [2]; in assay [3]; in assay [4]; in assay [6]) was inactive. In addition, the result (with CYP2C8 (gene 1558); in the assay with CYP2C9 (gene 1559); in [8]; in assay [9]; in assay [10]; in assay [11]) was inactive. For the same compound, the call (in [12]; with CYP3A5 (gene 1577)) was inactive. The AC50 was 2.56 µM (active) in assay [5]; 19.1 µM (active) with CYP2E1 (gene 1571); 17 µM (active) with CYP4A11 (gene 1579); 16.1 µM (active) in [7]; 16.1 µM (active) in assay [13]; 12.6 µM (active) in assay [14].
As to `N#CSCSC#N`, the compound was called inactive (in [1]; with Caspase-3 (Homo sapiens); in [2]; in [3]; in assay [4]; in [8]). The compound was called inactive in assay [9], in [10] and in assay [11]. Moreover, the AC50 in assay [5] was 92.3 µM (active); in [6] it was 90.8 µM (active); with CYP2C8 (gene 1558), 89.4 µM (active); with CYP2E1 (gene 1571), 82.9 µM (active); with CYP4A11 (gene 1579), 81.5 µM (active); in [7] it was 77.2 µM (active). In addition, the AC50 in [12] is 59.5 µM (active); with CYP3A5 (gene 1577) it was 50 µM (active); in [13], 86.2 µM (active); in [14], 90.6 µM (active).

In general, AC50 refers to the concentration at which the activity in the assay is half-maximal.
